# Assay outcomes as filed in PubChem BioAssay.
# EBV gp42 inh: EBV gp42 inhibition; Q1HVG2; Fluorescence polarization binding assay, mP read-out; inhibition, % (tested at 21.74 µM); 220,000 compounds, 0.42% hits; in the data active = inhibition above about 50%
# MEX-5 binding: C. elegans MEX-5 TCR-2 RNA binding activity; Q9XUB2; MEX-5/FITC-TCR2 RNA binding, fluorescence polarization; active compounds read low; activity score (negative = inhibition of binding), % at 10 µM; 300,000 compounds, 0.38% hits;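 active = inhibition past about -25% in most replicates, and total fluorescence under double the plate's negative control median, limit read from the data; inconclusive = replicates evenly split on the limit, or fluorescence at least double controls; inactive = too little inhibition in most replicates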;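 note: 0% = DMSO and -100% = 5 µM competing unlabeled TCR2 RNA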
# Target sequence (Q9XUB2 whole entry, looked up): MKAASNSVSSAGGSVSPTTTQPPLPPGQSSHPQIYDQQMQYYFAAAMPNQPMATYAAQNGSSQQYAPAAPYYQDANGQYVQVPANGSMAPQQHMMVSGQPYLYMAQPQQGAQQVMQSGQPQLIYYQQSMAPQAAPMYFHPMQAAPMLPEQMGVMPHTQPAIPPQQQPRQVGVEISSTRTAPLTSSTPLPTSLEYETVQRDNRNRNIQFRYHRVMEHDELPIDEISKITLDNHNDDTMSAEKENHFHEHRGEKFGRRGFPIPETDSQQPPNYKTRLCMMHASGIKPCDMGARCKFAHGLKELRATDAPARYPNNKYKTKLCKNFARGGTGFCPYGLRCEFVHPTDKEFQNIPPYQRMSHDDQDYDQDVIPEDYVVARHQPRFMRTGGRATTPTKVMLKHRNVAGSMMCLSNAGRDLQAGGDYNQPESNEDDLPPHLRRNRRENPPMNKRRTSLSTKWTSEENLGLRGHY
# PABP FP inh: PABP-poly(A) binding inhibition; P11940; PABP-poly(A) RNA binding, fluorescence polarization; calls only at 35 µM; 290,000 compounds, 1% hits;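 note: calls also rest on retests at 20 µM and on dose response follow-up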
# PABP1 MLLE inh: inhibitors of microRNA-mediated deadenylation, human PABP1 MLLE binding; P11940; GST-MLLE / FITC-PAM2 fluorescence polarization; inhibition, % at 20 µM; 360,000 compounds, 0.36% hits; AID 588489; in the data active = inhibition above about 35%, passing the limit was not always enough;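 note: plate controls were DMSO wells with GST-MLLE for no effect and wells lacking GST-MLLE protein for full effect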
# eIF4H FP inh: inhibitors of RNA binding by human eIF4H; Q15056; eIF4H fluorescence polarization binding assay; inhibition, % at 35 µM; 290,000 compounds, 0.94% hits; AID 2012;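 note: calls also rest on retests at 20 µM and on dose response follow-up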
# An asterisk follows results filed as active; i = inactive; ? = inconclusive; · = no result shown; + = active, no number. Compounds with a hit are over-represented: about 1.8% of the library has one in this group of screens. Unless noted, the rule behind the calls is not given here.
SMILES,EBV gp42 inh,MEX-5 binding,PABP FP inh,PABP1 MLLE inh,eIF4H FP inh
Cc1ccccc1Cn1cccc1/C=C1/C(=N)N2C=CSC2=NC1=O,5.8,-4.5,+,-44.5,66.3*
CC(=O)C1=C(O)C2(C)c3c(O)c(C)c(O)c(C(C)=O)c3OC2CC1=O (stereo not drawn),·,·,·,-67.1,·
O=C(Nc1ccc(N2CCOCC2)cc1)c1ccc2nc(-c3ccco3)c(-c3ccco3)nc2c1,-4.9,-0.5,i,12.4,15.3
O=C(N1CCOCC1)N1CCC(n2nnc3cc(F)ccc32)CC1,41.7,-26.8*,i,15.9,13.0
Cc1ccc(C)n1Cc1ccc(C(=O)O)cc1,6.7,·,+,16.4,93.0*
COc1ccc(N=C2NC(=O)S/C2=C\c2ccc(N(C)C)cc2)cc1,95.1*,2.4,?,-90.8,?
COc1ccc(NC(=O)/C=C/c2c(Cl)nc3ccccn23)cc1,-0.5,-0.3,+,-13.2,1.5*
NC(COCc1ccccc1)c1csc(Nc2ccc(C(=O)NCCO)cc2)n1 (stereo not drawn),·,·,·,-22.5,·
COC(=O)c1ccc(CC(=O)c2ccc(O)cc2O)o1,-2.0,-7.0,i,-20.8,6.0
Cc1ccc(S(=O)(=O)N(C)c2ccc(C(=O)NCC(c3ccccc3)N3CCCC3)cc2)cc1 (stereo not drawn),·,·,·,-0.2,·
COc1ccc(C2C(C(C)=O)=C(C)N=c3s/c(=C\c4cc(C)n(C)c4C)c(=O)n32)c(OC)c1 (stereo not drawn),92.2*,-38.5*,?,49.3,?
CC(C)NCc1cccc([N+](=O)[O-])c1,-4.2,-1.6,i,0.2,7.1
Cc1ccc(N(C(=O)Nc2ccccc2)C2=NCCC2)cc1,-18.7,-0.3,+,10.0,88.3*
COc1ccc(CNC[C@H]2O[C@@H](n3ccc(=O)[nH]c3=O)[C@H](O)[C@@H]2O)cc1,·,·,·,-5.4,·
CC(=O)Nc1ccc(-c2csc(NC(=O)C3CC(=O)N(c4ccc5c(c4)OCCO5)C3)n2)cc1 (stereo not drawn),0.8,-0.1,+,18.9,59.8*
c1ccc(-c2nnc(-c3ccccn3)nn2)nc1,·,-41.6*,·,8.7,·
C=CCN1C(=O)/C(=C2/C(=O)N(CC(=O)O)c3ccccc32)S/C1=N/c1nccs1,19.3,-14.6,+,·,104.9*
O=C(NC(=S)N1CCCCCC1)c1ccccc1Cl,-14.9,-1.2,i,44.0*,-4.0
O=C(O)CN1C(=O)/C(=C\c2cc(Br)ccc2OCc2ccc(Cl)cc2)SC1=S,·,-4.2,i,15.2,31.7
CCCc1ccc2ccc3ccccc3c2n1,·,·,·,14.1,·
C#CCN(C[C@@H]1[C@@H](OC(=O)Nc2cccs2)[C@@H](OC(=O)Nc2cccs2)Cn2c(=O)n(CCCCCC)c(=O)n21)S(=O)(=O)c1ccc(C)cc1,·,·,·,8.6,·
CC1(C)Cc2c(c(-c3ccco3)[nH]c(=O)c2C#N)CS1,31.9,-22.7,i,60.9*,121.7
CCOc1ccc(NC(=O)CCC(=O)N/N=C(\C)c2cccs2)cc1,·,-0.2,i,5.6,-21.4
COc1ccc(-c2nc3ccc(C)cn3c2Cc2ccsc2)cc1OC,·,·,·,-10.0,·
CCOc1ccc(S(=O)(=O)c2ccc(C)cc2)c2c1no[n+]2[O-],·,·,·,3.4,·
SMILES,EBV gp42 inh,MEX-5 binding,PABP FP inh,PABP1 MLLE inh,eIF4H FP inh
Oc1c(N=Nc2nn[nH]n2)ccc2ccccc12,·,·,·,46.9*,·
O=C(Nc1ccccc1)c1cc(C2CCCCN2C(=O)c2ccc3c(c2)CCO3)on1 (stereo not drawn),·,·,·,11.5,·
CCCCC(=O)N(C)c1c(CC)nc2c(OCc3cccc(Cl)c3)cccn12,·,·,·,-1.2,·
O=C1CC(c2ccccc2)Cc2nc(N3CCc4ccccc4C3)ncc21 (stereo not drawn),-22.0,1.6,i,56.0*,-10.2
Cc1ccc2nc(-c3cccc(Br)c3)c(Cc3ccccc3C(F)(F)F)n2c1,·,·,·,-6.1,·
CCC(=O)Nc1ccc(SC#N)cc1C,-12.3,-0.1,i,59.0*,-6.0
O=C(O)CN1C(=O)/C(=C\c2cc([N+](=O)[O-])ccc2OCc2ccccc2Cl)SC1=S,·,-10.1,+,22.8,44.6*
Cc1c(C)n(CCC(=O)O)c2ccccc12,8.6,-0.5,i,-8.1,3.7
CC(C)NC(=O)CSc1nccc(-c2cccs2)n1,-19.5,0.2,i,-0.8,-7.2
Cc1coc2c1C(=O)C(=O)c1c-2ccc2c1CCCC2(C)C,-10.4,0.0,+,10.7,64.1*
O=C(N/N=C/c1cc2c(cc1[N+](=O)[O-])OCO2)c1cccnc1,-17.3,-2.0,+,0.4,84.9*
Cc1ccccc1C(=O)N(C)[C@H]1C[C@H]2c3[nH]c4ccccc4c3CCN2C(=O)[C@H]1[C@H](C)O,·,·,·,-19.1,·
[O-]/[N+](=C\C=C\c1ccccc1)c1ccccc1,-15.8,2.7,+,-0.1,1.1*
Cc1cc(-c2csc(NC(=O)c3cc4ccccc4o3)n2)c(C)n1C,-15.8,0.2,+,-19.0,98.3*
COCOCCn1cc(CN2CCS(=O)(=O)N(Cc3ccc(-c4ccc(Cl)c(Cl)c4)cc3)C(C)C2=O)nn1 (stereo not drawn),·,·,·,-0.3,·
CC1(C(=O)NS(=O)(=O)C2CC2)CCCN(C(=O)c2ccc3ccccc3c2)C1 (stereo not drawn),·,·,·,7.5,·
O=C(CC[C@H]1O[C@@H](n2cnc3c(NC(=O)c4ccccc4)ncnc32)[C@H](O)[C@@H]1O)NCC1CCN(Cc2ccccc2)CC1,·,·,·,13.2,·
CCc1nc2ccc(C(=O)NCc3ccccc3OC)cn2c1N(CC)CCOC,·,·,·,-22.8,·
CCN(CC)c1ccc(N=Nc2ncn[nH]2)cc1,-41.9,-51.9*,i,-58.9,31.1
O=C(Cn1c2ccccc2c(=O)c2ccccc21)N/N=C/c1cc([N+](=O)[O-])ccc1N1CCCCCC1,-93.1,-1.4,i,-66.9,35.0
O=C1CCCC2=C1C(c1ccco1)Nc1ccc(C(=O)c3ccccc3)cc1N2 (stereo not drawn),4.8,0.5,+,-1.7,81.5*
CCc1ccc(S(=O)(=O)NC(=S)NC2CCCCC2)cc1,3.4,0.2,i,42.8*,-13.5
Oc1ccc(CN2CCCCC2)c2cccnc12,-7.4,-4.0,i,15.6,85.2*
c1cncc(C2SCCCS2)c1,·,·,·,8.4,·
Cc1ccc(S(=O)(=O)N2C[C@@H](C)[C@]3(C2)[C@H](O)[C@H](OC(=O)NC2CCCC2)C[C@H]2C(=O)N(c4ccccc4)C(=O)[C@H]23)cc1,·,·,·,-5.5,·
COc1ccc(Cl)cc1NC(=S)Nc1ccccc1F,-24.4,-1.4,i,40.9*,4.1
Cn1cc(Br)c(C(=O)NC2C3CC4CC(C3)CC2C4)n1 (stereo not drawn),-8.9,-0.2,i,12.3,-7.8
Cc1ccccc1C1C(C#N)=C2NC(=O)c3c(sc4c3CCCCC4)N2C2=C1C(=O)CC(C)(C)C2 (stereo not drawn),-14.6,?,i,·,46.6
C=CCSc1nc2c(c(=O)[nH]c(=O)n2C)n1C(C)C,-8.3,-0.3,i,41.1*,2.1
CC(=O)c1ccc(NC(=O)C2Cc3ccccc3CN2C(=O)c2ccccc2)cc1 (stereo not drawn),-6.5,-0.2,i,-7.3,1.5
